# Data reported in PubChem BioAssay AID1159580 (chemical genetic matrix, 2015).
# Several values for one entry are separate records, joined by “and”; a condition that tells them apart may be missing. Equal values may be shown once. Screen size: about 5,500 compounds; about 2,000 (36%) were called active. Not shown: some 18% with an inconclusive outcome. Some of the results follow. Values without a mark were called inactive. Rule as the data show it: active = normalized growth mostly below about 0.91 (no sharp cut-off); inconclusive = no clear call, values can overlap the other calls; inactive = mostly above about 0.92.
# Test: chemical genetic growth profiling, strain panel (AID 1159580);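 also: tested at 20 µM; growth read once vehicle control cultures reached saturation at 30 °C; 1 = growth at the plate median or of vehicle wells; lower values mean less growth of the strain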
# Conditions: S. cerevisiae deletion strains, growth OD
smiles,measurement,setting,value
NC(N)=O,normalized growth,"locus YAL013W, strain DEP1, hits give low values",1.02
same,normalized growth,"locus YAL021C, strain ccr4, hits give low values",1.02
same,normalized growth,"locus YAL026C, strain drs2, hits give low values",1.01
same,normalized growth,"locus YAL030W, strain snc1, hits give low values",1.02
same,normalized growth,"locus YBL061C, strain skt5, hits give low values",1.02
same,normalized growth,"locus YBR009C, strain hhf1, hits give low values",0.978
same,normalized growth,"locus YBR021W, strain FUR4, hits give low values",0.953
same,normalized growth,"locus YBR023C, strain chs3, hits give low values",1.02
same,normalized growth,"locus YBR171W, strain sec66, hits give low values",1.03
same,normalized growth,"locus YBR229C, strain ROT2, hits give low values",0.989
same,normalized growth,"locus YBR231C, strain swc5, hits give low values",1.03
same,normalized growth,"locus YBR279W, strain paf1, hits give low values",1.01
same,normalized growth,"locus YCL011C, strain gbp2, hits give low values",0.992
same,normalized growth,"locus YCL016C, strain dcc1, hits give low values",0.984
same,normalized growth,"locus YCL029C, strain bik1, hits give low values",0.991
same,normalized growth,"locus YCL061C, strain MRC1, hits give low values",1.03
same,normalized growth,"locus YCL069W, strain vba3, hits give low values",1
same,normalized growth,"locus YCR088W, strain abp1, hits give low values",1.01
same,normalized growth,"locus YDL005C, strain med2, hits give low values",1.01
same,normalized growth,"locus YDL035C, strain GPR1, hits give low values",1.01
same,normalized growth,"locus YDL040C, strain nat1, hits give low values",1.01
same,normalized growth,"locus YDL074C, strain BRE1, hits give low values",1.07
same,normalized growth,"locus YDL101C, strain DUN1, hits give low values",1
same,normalized growth,"locus YDL134C, strain PPH21, hits give low values",1
same,normalized growth,"locus YDL185W, strain tfp1, hits give low values",0.983
same,normalized growth,"locus YDL192W, strain arf1, hits give low values",0.994
same,normalized growth,"locus YDR001C, strain nth1, hits give low values",1.02
same,normalized growth,"locus YDR069C, strain doa4, hits give low values",1.04
same,normalized growth,"locus YDR101C, strain arx1, hits give low values",0.997
same,normalized growth,"locus YDR137W, strain rgp1, hits give low values",1.03
same,normalized growth,"locus YDR150W, strain NUM1, hits give low values",1.01
same,normalized growth,"locus YDR159W, strain sac3, hits give low values",0.965
same,normalized growth,"locus YDR162C, strain NBP2, hits give low values",1.04
same,normalized growth,"locus YDR195W, strain ref2",1.03
same,normalized growth,"locus YDR297W, strain sur2, hits give low values",1.01
same,normalized growth,"locus YDR318W, strain mcm21, hits give low values",0.998
same,normalized growth,"locus YDR334W, strain swr1, hits give low values",1.01
same,normalized growth,"locus YDR335W, strain msn5, hits give low values",1.01
same,normalized growth,"locus YDR388W, hits give low values",0.985
same,normalized growth,"locus YDR392W, strain spt3, hits give low values",0.959
same,normalized growth,"locus YDR502C, strain sam2, hits give low values",0.997
same,normalized growth,"locus YEL003W, strain gim4, hits give low values",1.01
same,normalized growth,"locus YEL037C, strain rad23, hits give low values",1.01
same,normalized growth,"locus YEL061C, strain CIN8 (second series), hits give low values",1.01
same,normalized growth,"locus YEL061C, strain CIN8, hits give low values",1.05
same,normalized growth,"locus YER015W, strain faa2, hits give low values",1.02
same,normalized growth,"locus YER016W, strain bim1, hits give low values",0.984
same,normalized growth,"locus YER110C, hits give low values",0.989
same,normalized growth,"locus YER111C, strain swi4, hits give low values",1.01
same,normalized growth,"locus YER155C, strain BEM2 (second series), hits give low values",1.01
same,normalized growth,"locus YER155C, strain BEM2, hits give low values",0.988
same,normalized growth,"locus YER167W, strain BCK2, hits give low values",0.983
same,normalized growth,"locus YFR010W, strain ubp6, hits give low values",1.01
same,normalized growth,"locus YGL078C, strain dbp3, hits give low values",0.988
same,normalized growth,"locus YGL086W, strain mad1, hits give low values",0.99
same,normalized growth,"locus YGL167C, strain pmr1, hits give low values",1.02
same,normalized growth,"locus YGL173C, strain kem1, hits give low values",1.02
same,normalized growth,"locus YGL227W, strain vid30, hits give low values",1.02
same,normalized growth,"locus YGL240W, strain doc1, hits give low values",1.03
same,normalized growth,"locus YGL248W, strain PDE1, hits give low values",1
same,normalized growth,"locus YGL253W, strain hxk2, hits give low values",1.01
same,normalized growth,"locus YGR078C, strain PAC10, hits give low values",1.03
same,normalized growth,"locus YGR135W, strain pre9, hits give low values",1
same,normalized growth,"locus YGR229C, strain SMI1, hits give low values",1.03
same,normalized growth,"locus YGR252W, strain gcn5, hits give low values",0.986
same,normalized growth,"locus YHR013C, strain ard1, hits give low values",0.998
same,normalized growth,"locus YHR027C, strain rpn1, hits give low values",1.01
same,normalized growth,"locus YHR030C, strain SLT2, hits give low values",0.986 and 1.01
same,normalized growth,"locus YHR079C, strain IRE1 (second series), hits give low values",0.991
same,normalized growth,"locus YHR079C, strain IRE1, hits give low values",1.01
same,normalized growth,"locus YHR094C, strain hxt1, hits give low values",0.996
same,normalized growth,"locus YHR129C, strain ARP1, hits give low values",0.998
same,normalized growth,"locus YHR142W, strain chs7, hits give low values",1.02
same,normalized growth,"locus YHR200W, strain rpn10, hits give low values",0.994
same,normalized growth,"locus YIL066C, strain RNR3, hits give low values",1.01
same,normalized growth,"locus YIL073C, strain SPO22, hits give low values",1.02
same,normalized growth,"locus YIL125W, strain kgd1, hits give low values",0.987
same,normalized growth,"locus YIR030C, strain dcg1, hits give low values",0.99
same,normalized growth,"locus YJL092W, strain hpr5, hits give low values",1.01
same,normalized growth,"locus YJL095W, strain BCK1 (second series), hits give low values",1.03
same,normalized growth,"locus YJL095W, strain BCK1, hits give low values",1.05 and 1.01
same,normalized growth,"locus YJL115W, strain asf1, hits give low values",1.01
same,normalized growth,"locus YJL129C, strain trk1, hits give low values",1.03
same,normalized growth,"locus YJL134W, strain LCB3, hits give low values",0.99
same,normalized growth,"locus YJL154C, strain vps35, hits give low values",1.01
same,normalized growth,"locus YJL164C, strain tpk1, hits give low values",0.985
same,normalized growth,"locus YJL166W, strain qcr8, hits give low values",1.02
same,normalized growth,"locus YJL168C, strain set2, hits give low values",0.98
same,normalized growth,"locus YJL187C, strain SWE1 (second series), hits give low values",1
same,normalized growth,"locus YJL187C, strain SWE1, hits give low values",1.02
same,normalized growth,"locus YJR043C, strain POL32, hits give low values",1.17 [resistant] (active)
same,normalized growth,"locus YJR066W, strain TOR1, hits give low values",0.951
